# Measurements: ChEMBL document CHEMBL3988442, “University of Dundee, Small-Polar-MMV Screening Library” (2021)
# Key:
# [1] = target: T1, Aspartate--tRNA(Asp/Asn) ligase (Mycobacterium tuberculosis (strain ATCC 25618 / H37Rv)) (UniProt P9WFW3); assay: Assay for Asp RNA synthetase-1 from Mycobacterium tuberculosis; format: functional; parameters: scale not given: direction of the effect not stated beside the values; details: 30 µM; note: in the data most compounds retested in dose-response had high values
# T1 sequence (whole entry): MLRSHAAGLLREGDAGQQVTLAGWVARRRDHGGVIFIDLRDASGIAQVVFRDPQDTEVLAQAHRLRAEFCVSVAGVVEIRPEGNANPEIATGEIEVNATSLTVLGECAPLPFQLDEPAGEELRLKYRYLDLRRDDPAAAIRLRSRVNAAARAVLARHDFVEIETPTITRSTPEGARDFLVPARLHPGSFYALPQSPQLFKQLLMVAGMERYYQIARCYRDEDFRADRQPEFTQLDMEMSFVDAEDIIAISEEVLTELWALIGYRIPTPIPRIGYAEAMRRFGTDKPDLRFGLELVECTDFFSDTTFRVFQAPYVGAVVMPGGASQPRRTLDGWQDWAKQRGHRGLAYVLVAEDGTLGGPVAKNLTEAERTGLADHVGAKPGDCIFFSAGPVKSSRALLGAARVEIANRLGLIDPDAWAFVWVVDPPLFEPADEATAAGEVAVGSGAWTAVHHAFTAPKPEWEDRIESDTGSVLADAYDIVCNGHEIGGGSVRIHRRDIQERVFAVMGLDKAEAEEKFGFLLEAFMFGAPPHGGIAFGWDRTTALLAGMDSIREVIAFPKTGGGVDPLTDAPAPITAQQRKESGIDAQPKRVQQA
# [2] = target: Shiga toxin 2 (Escherichia coli O157:H7) (UniProt P09385+P09386); assay: E. coli 0.157:H7 Shiga Toxin SOP - stx2 screening assay; format: functional; parameters: scale not given: direction of the effect not stated beside the values; details: 30 µM
SMILES,Percent Effect [1] [%],Percent Effect [2] [%]
Cc1cc(C)n(CC2CCCN2C(=O)CCc2cscn2)n1 (stereo not drawn),-0.678,17
COCCNS(=O)(=O)c1ccc2c(c1)CCN(C(=O)c1cncn1C)C2,0.891,-23.1
COCC(=O)N1CCC(c2nc3ccc(N4CCCC4)cn3n2)CC1,-0.957,-26.9
CC(=O)N1CC[C@@H]2CN(C(=O)c3ccco3)CCO[C@@H]2C1,4.25,-3.17
Cc1nc(C)n(CC2CCCN2Cc2nc(-c3cccs3)no2)n1 (stereo not drawn),-2.77,29.7
Cc1ccc(C(=O)NS(=O)(=O)c2ccccc2C)c(=O)[nH]1,-0.991,10.2
NC(=O)N1CC[C@H](O)[C@@H]1Cc1cccnc1,1.51,0.815
CCn1ccnc1CNCC1CCCN1c1cccnn1 (stereo not drawn),-8.36,6.68
Cc1csc(CNC(=O)N(C)Cc2cnn(C)c2)n1,1.54,-1.35
O=C1NCCN1C1CCN(CCc2cccs2)CC1,-0.519,4.4
CC(C)Nc1ncnc2c1CCN(C(=O)Cc1ccccn1)CC2,3.17,-44.7
c1ccc(-n2ccc(CN3CCCC3Cn3cccn3)n2)cc1 (stereo not drawn),4.81,-19.3
CCC(=O)N1CCc2nc3cc(OC)c(OC)cc3c(=O)n2CC1,-5.4,-7.9
Cc1ccc(CN2CCc3ncnc(C4CC4)c3CC2)s1,9.9,-8.76
O=C1NC(c2ccccc2)=N[C@@]12CC[C@@H]1CN(Cc3ccccc3)C[C@@H]12,0.728,-14.6
O=C(Nc1cnn(CCN2CCOCC2)c1)c1cc(F)ccc1F,0.211,21.3
CCn1nccc1CNC(=O)C1CCCC1,11.4,-65.5
c1csc(CN2C[C@@H]3OCCN(CC4CCCO4)[C@@H]3C2)c1 (stereo partly drawn),-2.14,7.71
COc1ccc(CN(C)C(=O)NCc2c(C)cc(C)[nH]c2=O)cc1,0.281,31.7
